From PubChem BioAssay (NCATS)
Records with an inconclusive call do not appear. Active and inactive are the calls of the source. Unless noted, calls follow the shape of the dose curve; as a rule, active = well fitted cell-killing curve with a large enough effect; inconclusive = small, poorly fitted or top-dose-only effect; inactive = flat fitted curve, though single readings scatter.

How the values were obtained:
[1] = Cell Viability - LYMP2-020 (AID 986);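 also: series mostly up to about 92 µM; cells exposed to compound for 24 h at 37 °C; nearly all actives have a fitted effect of over 55% in size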
How it was run: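 Acute cytotoxicity in a human lymphoblastoid line is scored as a concentration-dependent fall in cellular ATP after 24 hr at 37 C in complete medium. The positive control is tetraoctylammonium bromide, and potency is given as Hill-fit AC50.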

[2] = Cell Viability - LYMP2-022 (AID 987);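 also: cells exposed to compound for 24 hr; nearly all actives have a fitted effect of over 55% in size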
How it was run: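 Acute toxicity in a human lymphoblastoid line is scored as decreased intracellular ATP after 24 hr compound treatment at 37 C. ATP is measured by CellTiter-Glo luminescence; curves are fitted with the Hill equation to give AC50.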

[3] = Cell Viability - LYMP2-024 (AID 988);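 also: cells exposed to compound for 24 hr at 37 °C; nearly all actives have a fitted effect of over 60% in size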
How it was run: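 Acute toxicity is measured as concentration-dependent loss of intracellular ATP in a human lymphoblastoid line treated 24 hours at 37 C. Luciferase luminescence quantifies ATP; AC50 values come from standard Hill-equation modelling.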

[4] = Cell Viability - LYMP2-026 (AID 989);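 also: cells exposed to compound for 24 h at 37 °C; nearly all actives have a fitted effect of over 50% in size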
How it was run: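 Concentration-dependent loss of intracellular ATP in human lymphoblastoid cells after 24 hr at 37 C, quantified by luciferase luminescence. AC50 derived from standard Hill equation.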

[5] = Cell Viability - LYMP1-002 - Assay at 24 hr (AID 993)
How it was run: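 qHTS, LYMP1-002 lymphoblastoid, 24 h cpd, 37 C, CellTiter-Glo ATP luminescence; AC50 via Hill eq.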

[6] = Cell Viability - LYMP1-002 - Assay at 40 hr (AID 994); also: nearly all actives have a fitted effect of over 60% in size
How it was run: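 Viability in the human lymphoblastoid line was measured as intracellular ATP via CellTiter-Glo after 40 hr compound exposure. Tetraoctylammonium bromide served as positive control.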

[7] = qHTS Assay for Identification of Small Molecule Inducers of Hypoxia Response (AID 2120; active = well fitted curve in the direction sought with a large enough effect in the signal ratio, with a control signal flat, not every such curve was filed as active; the % refers to the signal ratio)
How it was run: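 Induction of beta-lactamase reporter activity was measured in CellSensor HRE-bla ME-180 cells after 17 h compound treatment at 37 degrees C, using CCF4 substrate and the 460nm/530nm emission ratio to derive AC50 values.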

[8] = target: Estrogen receptor (Homo sapiens) (UniProt P03372); experiment: qHTS assay for small molecule antagonists of estrogen receptor alpha signaling (AID 588513; active = well fitted curve in the direction sought with a large enough effect in the signal ratio, with a control signal flat, not every such curve was filed as active; the % refers to the signal ratio)
How it was run: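 Antagonist-mode qHTS in ER-alpha-UAS-bla HEK 293 cells: compound titration, 0.5nM estradiol for 18 h, CCF4 fluorescence, Hill-derived IC50.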

[9] = target: Estrogen receptor (Homo sapiens) (UniProt P03372); experiment: qHTS assay for small molecule agonists of estrogen receptor alpha signaling (AID 588514; calls by dose curve; also: nearly all actives have a fitted effect of over 70% in size)
How it was run: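 Reporter-gene assay. […] controls beta-lactamase in HEK 293 GripTite cells; after 18 hrs with compound, CCF4 substrate is added for 2 hrs and fluorescence is read.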

Measured: Potency

Sequence of Estrogen receptor (Homo sapiens) (P03372 whole entry, looked up): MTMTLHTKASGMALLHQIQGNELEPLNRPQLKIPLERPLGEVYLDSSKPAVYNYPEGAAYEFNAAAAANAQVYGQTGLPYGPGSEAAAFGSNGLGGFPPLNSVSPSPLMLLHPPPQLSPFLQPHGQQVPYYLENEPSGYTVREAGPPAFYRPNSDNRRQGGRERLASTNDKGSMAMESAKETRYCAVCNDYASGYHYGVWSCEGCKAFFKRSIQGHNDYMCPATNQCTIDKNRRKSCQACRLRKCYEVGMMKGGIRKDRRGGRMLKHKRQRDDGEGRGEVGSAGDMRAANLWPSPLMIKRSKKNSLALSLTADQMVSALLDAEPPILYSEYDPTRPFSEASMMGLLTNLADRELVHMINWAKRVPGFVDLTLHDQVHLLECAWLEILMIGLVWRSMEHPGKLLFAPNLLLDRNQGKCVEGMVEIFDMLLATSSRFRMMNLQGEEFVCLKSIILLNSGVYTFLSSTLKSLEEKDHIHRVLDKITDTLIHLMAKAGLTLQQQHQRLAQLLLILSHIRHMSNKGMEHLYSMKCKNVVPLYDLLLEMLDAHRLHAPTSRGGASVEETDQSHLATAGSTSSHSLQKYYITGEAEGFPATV

CCOc1ccccc1N
inactive: all assays above

C=CCCC
inactive: all assays above

CC/C=C/C#N
not listed: [6]
inactive: all other assays above

CCCCCO
inactive: all assays above

OC/C(Br)=C(\Br)CO
inactive: all assays above

O=C1CCC(=O)O1
inactive: all assays above

Cc1cc(C)cc([N+](=O)[O-])c1
not listed: [6]
inactive: all other assays above

CCNc1cc(O)ccc1C
inactive: all assays above

NC(=O)CCCCC(N)=O
not listed: [6]
inactive: all other assays above

CCCCCCC(=O)O
inactive: all assays above

Cc1ccc(C(C)(C)C)cc1
inactive: all assays above

FC(F)(F)c1ccccc1Cl
not listed: [6]
inactive: all other assays above

C(=C/c1ccccc1)/c1ccccc1
inactive: all assays above

O=C(O)c1ccc(Cl)c(Cl)c1
inactive: all assays above

Cc1ccc2oc(=O)ccc2c1
inactive: all assays above

Cc1c(N)cccc1[N+](=O)[O-]
not listed: [6]
inactive: all other assays above

CC(C)N=C=NC(C)C
inactive: all assays above

CC(=O)c1ccccc1[N+](=O)[O-]
inactive: all assays above

CCc1ccccc1O
inactive: all assays above

CC(=O)Nc1ccccc1C
inactive: all assays above

CCCCCCCCC
inactive: all assays above

Cc1ccccc1C=O
inactive: all assays above

NC(=O)c1ccccc1[N+](=O)[O-]
inactive: all assays above

CCC(C)(C)C
not listed: [6]
inactive: all other assays above

ICCc1ccccc1
inactive: all assays above

CNc1ccccc1
inactive: all assays above

Cc1cccc(C(=O)O)c1[N+](=O)[O-]
not listed: [6]
inactive: all other assays above

CCc1ccccc1
inactive: all assays above

COC(=O)CCC(=O)OC
inactive: all assays above

Nc1cc(Cl)c([N+](=O)[O-])cc1O
inactive: all assays above

Cc1cc(C)cc(O)c1
not listed: [6]
inactive: all other assays above

COc1ccc(N)c(C)c1
not listed: [6]
inactive: all other assays above

CCCCCCCCCCCCC1CO1 (centres undefined)
inactive: all assays above

Fc1ccccc1
inactive: all assays above

Nc1cccc(O)c1
inactive: all assays above

Cc1ccc(Br)cc1
inactive: all assays above

CC(C)(C)c1ccc(OCC2CO2)cc1 (centres undefined)
inactive: all assays above

Cc1ccc(S(=O)(=O)NC2CCCCC2)cc1
inactive: all assays above

O=[N+]([O-])c1cccc(Cl)c1
inactive: all assays above

CC(=O)Nc1cccc(N)c1
inactive: all assays above

CCCCCCO
inactive: all assays above

C=CCOC(=O)COCCC(C)C
inactive: all assays above

Cc1cc([N+](=O)[O-])ccc1N
inactive: all assays above

Cc1cccc([N+](=O)[O-])c1C(=O)O
inactive: all assays above

CC(N)CN (centres undefined)
inactive: all assays above

CC(=O)OC(C)C
inactive: all assays above

NC(N)=S
inactive: all assays above

CCC(O)C(C)(C)C (centres undefined)
inactive: all assays above

O=C(O[C@@H](C(=O)O)[C@@H](OC(=O)c1ccccc1)C(=O)O)c1ccccc1
inactive: all assays above

C=C(C)C(=O)OCCCCCCCCCC
inactive: all assays above

CC(=O)OCc1ccco1
inactive: all assays above

COc1ccc(OC)cc1
inactive: all assays above

O=[N+]([O-])c1ccc2nc[nH]c2c1
inactive: all assays above

CCC(C)(C)OC
inactive: all assays above

FB(F)F
inactive: all assays above

O=C(O)c1ccc(Cl)cc1Cl
inactive: all assays above

CCCCCCCCCCCCOCC1CO1 (centres undefined)
inactive: all assays above
